High-throughput results (PubChem BioAssay)
FBPA Giardia inh: blocks Giardia fructose-bisphosphate aldolase activity; 0.71% of 290,000 active; A8B2U2; Potency, µM (doses to about 59.6 µM), for the others: at the highest dose activity, negative = inhibition, usual class: inhibitors; purified Giardia FBPA; also: potency is read from the fitted curve at half-maximal effect; % is scaled to controls: 0 for no effect and ±100 for the full control effect; nearly all actives have a fitted effect of over 55% in size
Target sequence (A8B2U2 whole entry, looked up): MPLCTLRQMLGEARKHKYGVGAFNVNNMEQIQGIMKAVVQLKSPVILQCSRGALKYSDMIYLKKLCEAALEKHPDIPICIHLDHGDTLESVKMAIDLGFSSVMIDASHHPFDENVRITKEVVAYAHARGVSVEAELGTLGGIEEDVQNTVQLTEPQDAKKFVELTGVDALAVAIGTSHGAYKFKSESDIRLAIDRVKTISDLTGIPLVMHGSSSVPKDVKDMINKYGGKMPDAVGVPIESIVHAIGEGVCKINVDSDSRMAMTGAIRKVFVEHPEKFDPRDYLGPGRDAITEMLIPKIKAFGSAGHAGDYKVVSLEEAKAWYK
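40 nM FBPA preincubated 10 min at RT with compound (up to 57.5 uM final), then substrate plus GAPDH/TPI/NAD/arsenate coupling and diaphorase/resazurin added. Fluorescence read after 20 min at RT, 525/598 nm.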
Pf growth 48h: P. falciparum growth inhibition at 48 hours (one generation) | Potency, µM (titrated, usually from 28.7 µM), for the others: at the highest dose activity change, negative = inhibition, usual class: inhibitors | P. falciparum luciferase growth in erythrocytes, 48 h | 5.9% of 310,000 active; also: potency is read from the fitted curve at half-maximal effect; % is scaled to controls: 0 for no effect and ±100 for the full control effect
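Parasite viability was followed by luminescence of a genomically integrated firefly luciferase. Cultures held 0.1% parasitemia at 2% hematocrit (final), incubated under 5% CO2 at 37 C.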
Shiga inhibitor: inhibitors of Shiga toxin in Vero cells. AID 2315. Vero cells, Shiga toxin protein synthesis inhibition reporter. 9.2% of 290,000 active. inhibition, % at 38.7 µM; in the data active = inhibition mostly above about 28%, no sharp cut-off; inactive = mostly below about 43%; also: 0% is about no effect
NS1 inh: inhibitors of influenza NS1 protein function; Potency, µM (doses to about 46.1 µM), inactives show at the highest dose activity, positive = more growth; 0.4% of 270,000 active; AID 2326; calls by dose curve; also: potency is read from the fitted curve at half-maximal effect; actives are rising curves; nearly all actives have a fitted effect of over 50% in size
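Recovery from NS1-induced slow growth read by OD600 in budding yeast switched to galactose assay medium (pH 6.0, -URA) at 1:100 dilution. Compound 23 nl per well; the matching strain lacking NS1 serves as control.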
Pf growth 96h: P. falciparum growth inhibition at 96 hour, primary screen for plastid delayed-death inhibitors. Potency, µM (highest dose often 28.7 µM), for inactives: at the highest dose activity change, negative = inhibition, actives largely listed as inhibitors. P. falciparum luciferase reporter growth, 96 h. 6.9% of 320,000 active; also: potency is read from the fitted curve at half-maximal effect; % is scaled to controls: 0 for no effect and ±100 for the full control effect
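Cell-based qHTS: luciferase-tagged P. falciparum in erythrocytes (2% hematocrit, 0.05% parasitemia final) incubated with compounds for 96 hours, 37 C, 5% CO2; luciferase detection reagent then added and luminescence measured.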
Cycloheximide cs: counter-screen for Shiga toxin inhibitors: cycloheximide protein synthesis inhibition; cell reporter, cycloheximide protein synthesis inhibition counterscreen; 12% of 300,000 active; AID 2314; max response, %; in the data active = max response mostly above about 13%, no sharp cut-off; inactive = mostly below about 14%; also: read at 38.3 µM for the half of the compounds with a filed dose; 0% is about no effect
An asterisk follows results filed as active; ? = inconclusive; nt = no result given; ! = a repeat was not active; [ ] = another dose, or the depositor's remark. Hits are enriched below; roughly 21% of the tested compounds scored in any of these assays. Unless noted, calls follow the shape of the dose curve; as a rule, active = well fitted curve in the direction sought with a large enough effect; inconclusive = small, poorly fitted or top-dose-only effect, or another doubt; inactive = no such curve, though single readings can be large; an effect the other way counts as inactive or inconclusive.

SMILES	FBPA Giardia inh	Pf growth 48h	Shiga inhibitor	NS1 inh	Pf growth 96h	Cycloheximide cs
CCCc1cc(C(=O)Nc2ccc(C#N)cc2)no1	7%	41%	34	-19%	-29%	15*
O=C(CSc1nnc2ccccn12)c1ccc(Cl)cc1	-4%	23%	124*	nt	-18%	45*
Cc1cc(C)c(/C([O-])=C(/C(=S)Nc2ccc(SC(F)F)cc2)[n+]2ccccc2)cc1C	-12%	12µM*	-3	nt	?	16
COc1ccc(CCC(=O)NNC(=O)c2cccs2)cc1	nt	-11%	nt	nt	-2%	nt
O=C1NCCCCC1NS(=O)(=O)c1ccc(Cl)cc1 (centres undefined)	-6%	11%	-15	-1%	32%	2
Cc1ccc(CCN2CC(C(=O)NCCC(C)C)CC2=O)cc1 (centres undefined)	-1%	-20%[0.00184 µM]	-10	3%	10%	-5
O=[N+]([O-])c1ccc(OCCO)c(P(=O)(c2ccccc2)c2ccccc2)c1	3%	0%	-6	-3%	0%	-1
Cc1ccc(CCN=c2c([N+](=O)[O-])nn(-c3ccccc3)n2O)cc1	-5%	?	23	-7%	0%	7
Cc1ccc2c(c1)N(CC(=O)NC1CCCC(C)C1C)C(=O)c1cccnc1O2 (centres undefined)	9%	?	-1	-4%	1%	2
CC(=O)C1=C(O)[C@@H]2[C@@H]3c4c[nH]c5cccc(c45)C[C@@H]3C(C)(C)N2C1=O	-17%	nt	nt	nt	nt	nt
Cc1nnc(SCC(=O)c2ccc([N+](=O)[O-])cc2)s1	?	-5%	3	4%	?	8
C[C@H](CCC(=O)O)[C@H]1CC[C@H]2[C@@H]3[C@H](O)C[C@@H]4C[C@H](O)CC[C@]4(C)[C@H]3C[C@H](O)[C@]12C	10%	9.3µM*!	-8	7%	12µM*!	-3
CCOc1ccc(/C=C2\SC(N3CCCCC3)=NC2=O)cc1	3%	?	26	-13%	19%	11
O=C(CCC1COc2ccccc2O1)NC1CCCCC1 (centres undefined)	3%	nt	27	-8%	119%	36*
CCC1CCCCN1C(=O)CSc1nnc(-c2ccc3c(c2)OCCO3)o1 (centres undefined)	8%	?	28	-39%	?	27*
O=c1[nH]c(=O)n(-c2ccc(F)cc2)c2c1C(C(F)(F)F)(C(F)(F)F)N=C(c1ccc(F)cc1)N2	7%	?	-8	-11%	12µM*	5
COc1cc(-c2nc3ccccn3c2/N=C/c2ccc(F)cc2)ccc1O	?	21%	24	nt	?	16*
C=CCc1cccc(CNc2ccc(Br)cc2)c1O	-8%	12µM*	6	4%	?	7
CCOc1ccc(-c2nnc(-c3cccs3)o2)cc1	1%	89%	130*	-57%	?	45*
CCCCNC(=O)CO/N=C(\C)c1cc2ccccc2o1	27%	49%	77*	-10%	-18%	54*
Cc1cccc(C(C)C)c1NC(=O)c1c(-c2ccccc2)noc1C	13%	-1%	5	4%	2%	-3
C=CCO/N=C(/C)c1ccc(Oc2cnccn2)cc1	-3%	22%	47*	nt	41%	27*
COc1ccccc1CN1CC[C@@]2(CCCN(S(C)(=O)=O)C2)C1	-6%	nt	nt	nt	nt	nt
CC1(NC(=S)Nc2ccccc2)CCS(=O)(=O)C1 (centres undefined)	-2%	-19%	13	2%	30%	0
CCOc1cccc(N2C(=O)CC(N(CCc3ccc(OC)c(OC)c3)C(=O)CC)C2=O)c1 (centres undefined)	-1%	0%	12	-11%	5.9µM*	1
COc1cccc(OCC(=O)Nc2cc(Cl)ccc2Oc2ccccc2)c1	0%	?	-9	-3%	?	-1
CC1CCOC(c2coc3ccccc3c2=O)O1 (centres undefined)	2%	162%	54*	3%	182%	59*
Cc1cc(-c2nnc(SCC(=O)Nc3ccccc3C(F)(F)F)o2)c(C)n1-c1ccccc1	0%	57%	58	8%	nt	40*
COc1ccc(C(=O)COC(=O)CCN2C(=O)C3C4C=CC(C5CC45)C3C2=O)cc1 (centres undefined)	nt	16%	-31	-39%	37%	1
COc1ccccc1C(=O)C1CCCN(C(=O)Nc2ccccc2F)C1 (centres undefined)	1%	93%	73*	-8%	?	28*
